Experimental data published in PubChem BioAssay.
Unmarked numbers belong to inactive results. The rule behind the calls is not given here.

Target: Pantothenate synthetase (Mycobacterium tuberculosis (strain ATCC 25618 / H37Rv)) (UniProt P9WIL5)
Assay: Coupled enzyme confirmation of inhibitors against recombinant Mtb PanC (AID 375);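 note: 0% = full reaction with vehicle and 100% = no enzyme background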
Settings: coupled enzyme assay; at 10 µM, stronger effect = higher value

Pantothenate synthetase (Mycobacterium tuberculosis (strain ATCC 25618 / H37Rv)), sequence (P9WIL5 whole entry, looked up): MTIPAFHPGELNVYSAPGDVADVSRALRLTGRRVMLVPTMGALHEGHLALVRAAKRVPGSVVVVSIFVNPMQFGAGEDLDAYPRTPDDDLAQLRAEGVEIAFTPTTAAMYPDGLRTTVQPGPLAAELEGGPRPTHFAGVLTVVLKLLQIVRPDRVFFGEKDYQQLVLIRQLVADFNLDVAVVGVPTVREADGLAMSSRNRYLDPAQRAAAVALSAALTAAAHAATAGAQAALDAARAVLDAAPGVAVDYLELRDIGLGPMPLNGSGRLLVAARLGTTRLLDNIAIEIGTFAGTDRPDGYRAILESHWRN

## C[C@H](CCC(=O)O)[C@H]1CC[C@H]2[C@@H]3C(=O)C[C@@H]4CC(=O)CC[C@]4(C)[C@H]3CC(=O)[C@]12C
  inhibition: 2%

## Nc1ccc(S(=O)(=O)c2ccc(N)cc2)cc1
  inhibition: 0%

## COc1ccc2c(c1)c1c(n2C(C)=O)C(OC(C)=O)=NCC1
  inhibition: 0%
